Screens (PubChem)
Only some compounds are listed: those with a hit (about 12% of all), similar ones and a draw of the others.
G9a block: qHTS Assay for Inhibitors of Histone Lysine Methyltransferase G9a. Histone-lysine N-methyltransferase EHMT2 (Homo sapiens), Q96KQ7. G9a H3K9 monomethylation, AlphaScreen, 2 h. Potency, µM (highest dose often 102 µM), inactives show top-dose activity, negative = inhibition, actives largely listed as inhibitors. 350,000 tested, 8.8% active; also: % is scaled to controls: 0 for no effect and ±100 for the full control effect; nearly all actives have a fitted effect of over 75% in size
Target sequence (Q96KQ7 913-1193 limits assumed): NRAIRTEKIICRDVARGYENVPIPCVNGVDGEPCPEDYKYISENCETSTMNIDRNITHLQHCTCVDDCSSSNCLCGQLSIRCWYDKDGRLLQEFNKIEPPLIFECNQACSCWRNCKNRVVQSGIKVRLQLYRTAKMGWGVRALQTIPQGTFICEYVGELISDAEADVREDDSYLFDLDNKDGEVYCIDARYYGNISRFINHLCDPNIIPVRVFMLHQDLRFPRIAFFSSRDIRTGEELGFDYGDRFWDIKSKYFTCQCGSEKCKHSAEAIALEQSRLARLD
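G9a (20 nM) preincubated 15 min RT with compounds, then 500 nM biotinylated H3K9 peptide and 20 uM SAM added; 2 h RT reaction. Monomethyl-H3K9 product detected by AlphaScreen with anti-H3K9me1 antibody, streptavidin donor and anti-rabbit IgG acceptor beads.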
HP1b chromo inh: HTS for Inhibitors of HP1-beta Chromodomain Interactions with Methylated Histone Tails; 390,000 tested, 0.56% active; Potency, µM (titrated, usually from 114 µM), for the others: top-dose activity change, negative = inhibition, hits mostly inhibitors; AlphaScreen HP1-beta / biotin-H3K9me3 peptide binding; Chromobox protein homolog 1 (Homo sapiens), P83916; also: nearly all actives have a fitted effect of over 70% in size
Target sequence (P83916 whole entry, looked up): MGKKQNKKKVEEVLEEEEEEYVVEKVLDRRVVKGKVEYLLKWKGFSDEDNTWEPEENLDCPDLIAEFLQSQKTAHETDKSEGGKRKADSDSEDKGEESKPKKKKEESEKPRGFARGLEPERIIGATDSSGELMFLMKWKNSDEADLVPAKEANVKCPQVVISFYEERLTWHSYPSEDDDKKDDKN
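Compound inhibition of the preformed complex between 50 nM HP1-beta and 50 nM biotinylated H3K9me3 peptide was read by AlphaScreen. Buffer was PBS pH 7.4 with 0.01% Tween-20. Incubations ran 30 min at room temperature, with 10 ug/mL donor/acceptor beads.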
JMJD2A Tudor inh: qHTS Assay for Inhibitors of JMJD2A-Tudor Domain | 390,000 tested, 4.4% active | AID 504339, 2011 | Lysine-specific demethylase 4A (Homo sapiens), O75164 | AlphaScreen JMJD2A-Tudor / H3K4me3 peptide binding | Potency, µM (titrated, usually from 114 µM), without a hit: top-dose activity change, negative = inhibition, actives largely listed as inhibitors; also: % is scaled to controls: 0 for no effect and ±100 for the full control effect; nearly all actives have a fitted effect of over 50% in size
TDP1 inh: qHTS Assay for Inhibitors of Tyrosyl-DNA Phosphodiesterase (TDP1); Potency, µM (highest dose often 130 µM), for inactives: at the top dose activity change, negative = inhibition, most hits filed as inhibitors; Tyrosyl-DNA phosphodiesterase 1 (Homo sapiens), Q9NUW8; 350,000 tested, 0.28% active; recombinant TDP1, AlphaScreen DNA substrate cleavage; also: % is scaled to controls: 0 for no effect and ±100 for the full control effect; nearly all actives have a fitted effect of over 40% in size
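Enzyme-compound mixtures sat 15 min at room temperature, followed by a 5 min reaction with 15 nM final substrate and 10 min with AlphaScreen beads. Recombinant human Tdp1 was used at 1 nM final.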
BAZ2B inh: qHTS Assay for Inhibitors of BAZ2B | Bromodomain adjacent to zinc finger domain protein 2B (Homo sapiens), Q9UIF8 | AlphaScreen BAZ2B-H3K14Ac peptide displacement | Potency, µM (titrated, usually from 114 µM), without a hit: top-dose activity change, negative = inhibition, usual class: inhibitors | 360,000 tested, 4.4% active; also: % is scaled to controls: 0 for no effect and ±100 for the full control effect; nearly all actives have a fitted effect of over 60% in size
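BAZ2B 50 nM plus b-H3(5-23)K14Ac 50 nM, PBS pH 7.4/0.01% Tween-20, 30 min RT; compound added (max 110 uM), 30 min RT; streptavidin donor/Ni-chelate acceptor beads 10 ug/mL final, 20 min dark; AlphaScreen read.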
Sfp PPTase inh: qHTS Assay for Inhibitors of Bacillus subtilis Sfp phosphopantetheinyl transferase (PPTase). Potency, µM, without a hit: largest response in the series, negative = inhibition, hits mostly inhibitors. Biochemical Sfp PPTase activity, qHTS. 310,000 tested, 3.5% active. AID 1490, 2009;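 also: the enzyme is Sfp with the accession as filed and its product quenches rhodamine fluorescence; 0% = enzyme reaction without inhibitor and -100% = no enzyme wells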
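Fluorescence-quenching assay with 15 nM Sfp, 5 uM rhodamine-CoA and 12.5 uM BHQ-2-labelled ybbR peptide in pH 7.6 Hepes/MgCl2 buffer. Enzyme was pre-incubated with compound for 15 min at room temperature. Rate was taken from the 30-min fluorescence change (525/598 nm).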
Starred values were filed as active, the others as inactive; ? = inconclusive; . = no result given; [ ] = dose if it differs, or a comment. Calls follow the shape of the dose curve; as a rule, active = well fitted curve in the direction sought with a large enough effect; inconclusive = small, poorly fitted or top-dose-only effect, or another doubt; inactive = no such curve, though single readings can be large; an effect the other way counts as inactive or inconclusive. Potency is read from the fitted curve at half-maximal effect.

SMILES | G9a block | HP1b chromo inh | JMJD2A Tudor inh | TDP1 inh | BAZ2B inh | Sfp PPTase inh
Cc1c(C#N)c2ccccc2n1CC(=O)N1CCCc2ccccc21 | 3% | 12% | -12% | 5% | -4% | 22%
CC(=O)N(C1=C(Cl)C(=O)c2ccccc2C1=O)C1CCCCC1 | . | 7.9µM* | 1.6µM* | . | 22µM* | 0.79µM*
Cc1onc(-c2c(Cl)cccc2Cl)c1C(=O)NCc1ccco1 | 17% | 34% | -10% | 3% | 3% | -1%
CCOc1ccc(/C=N/n2c(-c3ccccc3)n[nH]c2=S)cc1 | 0.5µM* | 23% | 79µM* | . | -29% | -9%
CN(c1ccccc1)c1nc(N)c([N+](=O)[O-])c(NC2CCCCC2)n1 | -11% | 3% | -24% | . | -26% | 7%
COc1ccc(Nc2ncc(C#N)c(N)n2)c(OC)c1 | . | -3% | ? | . | 6% | 3%
O=C(NCCc1ccc(Cl)cc1)c1ccc2c(c1)N(Cc1ccc(F)cc1Cl)C(=O)CS2 | -5%[59 µM] | 15% | -4% | 3% | -14% | .
Cc1c(S(=O)(=O)c2ccccn2)c(N)n(Cc2ccccc2Cl)c1C | . | 10% | -31% | 5% | ? | -15%
O=C(CCCN1C(=O)S/C(=C\C=C\c2ccccc2)C1=O)Nc1ccc(C(=O)O)cc1 | ? | 1% | -19% | 35µM* | 56µM* | -6%
CCOC(=O)c1ccc(NC(=O)COc2ccccc2CNCCc2ccccc2)cc1 | -50% | 11% | -30% | 3% | 15% | 50µM*
COc1cc(C2c3c(oc4cc(C)c(C)cc4c3=O)C(=O)N2CCCN2CCOCC2)ccc1O (centres undefined) | 28µM* | -10% | -20% | -3% | -14% | .
Nc1c(C(=O)NC2CCCCC2)c2nc3ccccc3nc2n1/N=C/c1ccco1 | 19%[59 µM] | . | . | 4% | . | -4%
CC(C)(C)SCCNS(=O)(=O)c1ccc(Cl)cc1 | 36%[12.7 µM] | -14% | 18µM* | -3% | -1% | 9%
Cc1cccc(NC(=O)Nc2c(C)[nH]c(=O)[nH]c2=O)c1C | 63% | 43% | -30% | . | -1% | 22%
CCc1cc2c(NCc3ccco3)ncnc2s1 | 45µM* | 5% | ? | 0% | 56µM* | 12%
COc1ccccc1N(C(=O)c1ccncc1)c1nc(-c2ccc([N+](=O)[O-])cc2)cs1 | 10µM* | ? | ? | 8% | ? | -17%
COc1ccc(OC)c(-n2c(=S)[nH]c3c(sc(=S)n3-c3ccccc3)c2=O)c1 | 14%[59 µM] | 32% | ? | 5% | -27% | -3%
N#C/C(=C\C=C\c1ccccc1[N+](=O)[O-])c1nc(-c2ccc3c(c2)OCO3)cs1 | -8%[59 µM] | -14% | -19% | 0% | -8% | 8%
CN(C)c1ccc(/C=N/NC(=O)C[n+]2ccccc2)cc1 | . | -3% | -12% | . | . | .
O=C(Cc1ccc(Cl)c(Cl)c1)N1CCOCC1 | -16%[2.33 µM] | -30% | -6% | . | -4% | -9%
CCCCNC(=O)CSc1nc2cc3c(cc2c(=O)n1CCCCCC(=O)NCc1ccc(OC)cc1)OCO3 | -2%[59 µM] | 43% | 2% | 2% | -1% | .
COc1cc2c(cc1OC)C1=C(C#N)CC/C(=N\S(=O)(=O)c3ccccc3)N1CC2 | 79µM* | 29% | -30% | 4% | -5% | -12%
CSc1ccccc1NC(=O)C1=CC(c2ccc(C)cc2)=NS(=O)(=O)N1C | 79µM* | 16% | -35% | . | ? | 18%
O=C(Nc1cccc(Cl)c1)c1ccccc1 | 8%[12.7 µM] | 46% | -4% | . | 5% | .
C=C(CN(C)C)C(=O)c1ccc2c(c1)OCO2 | . | ? | 14µM* | . | . | .
SMILES | G9a block | HP1b chromo inh | JMJD2A Tudor inh | TDP1 inh | BAZ2B inh | Sfp PPTase inh
N#CC1=C(N)N(c2ccccc2)C(c2cccc([N+](=O)[O-])c2)C1(C#N)C#N (centres undefined) | 45µM* | -16% | ? | 7% | ? | -7%
N=C(C[C@@H](O)COc1ccccc1-c1ccccc1)N1CCCCC1 | . | . | . | 12%[56.1 µM] | . | -4%
CCc1ccc(O)c(N=Cc2cccc(C)c2O)c1 | 2.5µM* | -3% | ? | 3% | -34% | -20%
COc1ccc(S(=O)(=O)NCc2ccc(C(=O)NCCCN3CCCC(C)C3)cc2)cc1 (centres undefined) | 5% | 37% | -13% | 1% | 1% | 20%
CCc1ccc(N2CSC3=C(C#N)C(c4cccs4)CC(=O)N3C2)cc1 (centres undefined) | ? | -34% | 32µM* | 0% | ? | 2.5µM*
CCc1ccccc1-n1cnc2cc(C(=O)NC3CCCCCC3)ccc21 | -26%[59 µM] | 10% | -16% | 10% | -17% | .
CCOC(=O)c1ccc(NC(=O)CCn2c(=O)c3cccn3c3cccnc32)cc1 | -27%[59 µM] | 42% | -2% | 0% | -14% | .
CCc1noc(C)c1C(=O)NNC(=O)c1cc(OC)cc(OC)c1 | -25%[2.33 µM] | 45% | 6% | 0%[56.1 µM] | 2% | .
CCOc1ccc(/C=C(\C#N)C(=O)NC2CC2)c(OCC)c1 | . | 17% | -15% | . | . | .
CCOc1cc(OCC)cc(C(=O)NC(=S)Nc2cccc(C(F)(F)F)c2)c1 | -3%[59 µM] | 11% | -10% | 5% | -1%[57.1 µM] | 89µM*
Cc1cc(N=Nc2ccccc2C(=O)O)c(C)c(C)c1O | 32µM* | ? | -21%[11.4 µM] | 8% | 28µM* | 0%
O=C(NC(Cc1ccccc1)C(=O)O)/C(=C\c1ccco1)NC(=O)c1ccccc1 (centres undefined) | ? | -13% | -19%[57.1 µM] | -3% | -29% | 35µM*
COc1ccc(-c2cc(C(=O)Nc3sc4c(c3C#N)CCCC4)c3ccccc3n2)cc1 | 15%[59 µM] | -10% | -29% | 0% | -11% | 9%
O=C(N/N=C/c1ccc([N+](=O)[O-])cc1)c1cccc(N2CCCC2=O)c1 | ? | 11% | -10% | -4%[56.1 µM] | 79µM* | -1%
Cc1cc(C)cc(NC(=O)c2c(C)nc3ccccn23)c1 | . | 23% | -10% | 2% | ? | 3%
CCC(=O)n1nc(-c2ccco2)nc1N | 45µM* | 8% | -7% | 2% | -22% | 4%
COc1cccc(CCNC(=O)C2CCC(=O)N(C3CC3)C2)c1OC (centres undefined) | 2%[12.7 µM] | 28% | -3% | . | 4% | 14%
